Assay results reported in PubChem BioAssay (EPA / NIEHS).
Inconclusive results are not listed. Active and inactive are the calls of the source. How the source made its calls, unless noted: active means hit-call score of the fitted dose curve at least 0.9, where 1 is the maximum; inactive means score below 0.9.

Experiments:
[1] = target: Glucocorticoid receptor (Homo sapiens) (UniProt P04150); experiment: ATG_GR_TRANS: Attagene TRANS-FACTORIAL HepG2 Assay for human Glucocorticoid Receptor (GR) (AID 2282978; active means hit-call score of the fitted dose curve at least 0.9, where 1 is the maximum;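 further: activators score as hits since higher reporter transcript over DMSO is fitted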); details: HepG2 Attagene TRANS GR reporter, mRNA transcription
In short: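 HepG2 transient transfection, multiple reporter units, GAL4-UAS under NR-GAL4 chimera control. 24 h treatment. Reporter mRNA by RT-PCR/CE fluorescence, DMSO as negative control.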

[2] = target: Bile acid receptor (Homo sapiens) (UniProt Q96RI1); experiment: ATG_FXR_TRANS: Attagene TRANS-FACTORIAL HepG2 Assay for Farnesoid X Receptor (FXR) (AID 2282979; active means hit-call score of the fitted dose curve at least 0.9, where 1 is the maximum;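 further: hits raise reporter mRNA above DMSO so AC50 marks FXR activation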); details: HepG2 Attagene TRANS FXR-GAL4 reporter transcription
In short: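 HepG2 cells transiently transfected with reporter constructs in which a chimeric FXR-GAL4 protein drives a GAL4-UAS reporter; 24 h compound exposure. Reporter mRNA measured by RT-PCR, FAM labelling, HpaI digestion and capillary electrophoresis; gain-of-signal versus DMSO.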

[3] = target: Oxysterols receptor LXR-alpha (Homo sapiens) (UniProt Q13133); experiment: ATG_LXRa_TRANS: Attagene TRANS-FACTORIAL HepG2 Assay for human Liver X Receptor alpha (LXRa) (AID 2282980; active means hit-call score of the fitted dose curve at least 0.9, where 1 is the maximum); details: HepG2 Attagene TRANS reporter, LXRa transactivation
In short: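 HepG2 cells were transiently transfected with multiplexed reporter units driven by chimeric LXRa–GAL4 fusion proteins, then dosed for 24 h. Reporter mRNA was quantified by RT-PCR, fluorescent labelling and capillary electrophoresis; gain of signal fitted against DMSO baseline.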

[4] = target: Oxysterols receptor LXR-beta (Homo sapiens) (UniProt P55055); experiment: ATG_LXRb_TRANS: Attagene TRANS-FACTORIAL HepG2 Assay for human Liver X Receptor beta (LXRb) (AID 2282981; active means hit-call score of the fitted dose curve at least 0.9, where 1 is the maximum); details: HepG2 Attagene TRANS GAL4-LXRb reporter, mRNA
In short: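 Liver-derived HepG2 cells transfected with Gal4-responsive reporters were dosed for 24 h. Activation was scored as rise in reporter mRNA, by RT-PCR and capillary electrophoresis, above DMSO baseline.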

[5] = ATG_M_06_TRANS: Attagene TRANS-FACTORIAL HepG2 Assay for M06 Transcription Factor (Internal Marker) (AID 2282983; active means hit-call score of the fitted dose curve at least 0.9, where 1 is the maximum); details: HepG2 Attagene TRANS M06 internal marker reporter
In short: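 In this multiplexed HepG2 system, compounds are incubated 24 h with cells carrying GAL4-UAS reporter units. Reporter RNA is amplified and resolved by capillary electrophoresis, and induction is scored against DMSO.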

[6] = target: Transcriptional activator Myb (Homo sapiens) (UniProt P10242); experiment: ATG_Myb_CIS: Attagene CIS-FACTORIAL HepG2 Assay for human Myeloblastosis (Myb) Proto-Oncogene Transcription Factor (AID 2282986); details: HepG2 Attagene CIS-FACTORIAL Myb reporter transcription; actives raise or lower the signal
In short: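 Multiplexed cis-reporter system in HepG2: transient transfection, 24 h treatment, mRNA readout by RT-PCR and capillary electrophoresis. Both increases and decreases are scored versus DMSO negative control.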

[7] = ATG_NFI_CIS: Attagene CIS-FACTORIAL HepG2 Assay for human Nuclear Factor I (NFI) (AID 2282989); details: HepG2 cis-regulatory reporter, NFI response element transcription; actives raise or lower the signal
In short: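 Transfected HepG2 liver cells, exposed 24 h, supplied total RNA for oligo(dT) reverse transcription and reporter-specific PCR. Labelled, HpaI-cut fragments were sized by capillary electrophoresis; DMSO set the baseline for bidirectional fitting.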

[8] = target: Myc proto-oncogene protein (Homo sapiens) (UniProt P01106); experiment: ATG_Myc_CIS: Attagene CIS-FACTORIAL HepG2 Assay for human Myelocytomatosis (Myc) Proto-Oncogene Transcription Factor (AID 2282990); details: HepG2, Attagene cis-reporter transcription factor activity; actives raise or lower the signal
In short: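 Multiplexed cis-reporter transcription in HepG2 cells after 24 h chemical treatment. Reporter mRNA measured by RT-PCR and capillary electrophoresis fluorescence; activity fitted bidirectionally against DMSO control.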

[9] = ATG_NF_kB_CIS: Attagene CIS-FACTORIAL HepG2 Assay for human Nuclear Factor Kappa B (NF-kB) (AID 2282991); details: HepG2 Attagene cis-factorial NF-kB reporter mRNA; actives raise or lower the signal
In short: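 After 24 h compound incubation, transfected HepG2 cells yield total RNA; reporter cDNA is PCR-amplified, end-labelled with 6-FAM, HpaI-digested and analysed on a genetic analyser. Endogenous factor activity, DMSO-referenced bidirectional fit.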

[10] = ATG_NRF2_ARE_CIS: Attagene CIS-FACTORIAL HepG2 Assay for human Nuclear Factor Erythroid 2 Related Factor 2 (NFR2) response to Antioxidant Response Elements (ARE) (AID 2282992); details: HepG2 Attagene ARE/NRF2 reporter, transcription factor activity; actives raise or lower the signal
In short: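 Endogenous transcription factor activity read out as reporter transcript levels (RT-PCR plus capillary electrophoresis, fluorescence) in transiently transfected HepG2 cells. Measured at 24 h after dosing; gain or loss of signal fitted versus DMSO.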

[11] = ATG_Oct_MLP_CIS: Attagene CIS-FACTORIAL HepG2 Assay for human Octamer-Binding Transcription Factor (Oct) (AID 2282993); details: HepG2 Attagene cis-factorial Oct reporter, mRNA; actives raise or lower the signal
In short: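 Using HepG2 cells bearing transfected cis-reporter constructs, mRNA induction was read after 24 h by fluorescent RT-PCR and capillary electrophoresis, with DMSO defining baseline for gain- or loss-of-signal fits.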

[12] = target: Cellular tumor antigen p53 (Homo sapiens) (UniProt P04637); experiment: ATG_p53_CIS: Attagene CIS-FACTORIAL HepG2 Assay for human p53 Transcription Factor (AID 2282994); details: HepG2 p53 cis-element reporter, Attagene mRNA; actives raise or lower the signal
In short: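 Endogenous p53 activity read in transiently transfected HepG2 from a cis-element-driven reporter transcript after 24 h exposure. RNA reverse-transcribed, PCR-amplified, fluorescently labelled and sized by capillary electrophoresis; gain or loss fitted against DMSO baseline.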

[13] = BSK_3C_TissueFactor: BioMAP Diversity Plus: 3C Assay for Tissue Factor Biomarker Activity (AID 2282997); details: BioMAP 3C HUVEC, tissue factor biomarker readout; actives raise or lower the signal
In short: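 Readout: Tissue Factor ELISA. Cells: human primary umbilical vein endothelium. Time: 24 h after dosing. Analysis: bidirectional fit, DMSO baseline.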

[14] = BSK_3C_uPAR: BioMAP Diversity Plus: 3C Assay for Urokinase-type plasminogen activator receptor (uPAR) Biomarker Activity (AID 2282998); details: BioMAP 3C HUVEC, uPAR biomarker ELISA; actives raise or lower the signal
In short: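 In this endothelial cell-based assay, human umbilical vein primary cells were treated with chemicals and harvested at 24 h. uPAR was quantified using ELISA, with gains or losses fitted relative to DMSO controls.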

[15] = ATG_M_32_TRANS: Attagene TRANS-FACTORIAL HepG2 Assay for M32 Transcription Factor (Internal Marker) (AID 2282984; active means hit-call score of the fitted dose curve at least 0.9, where 1 is the maximum;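 further: transcript level of a background control reporter unit measured by RT-PCR and capillary electrophoresis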); details: HepG2 Attagene TRANS M32 internal marker reporter
In short: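 Fluorescence-detected mRNA induction, HepG2 liver cells, 24 h after dosing. Multiple GAL4-UAS reporter units introduced by transient transfection; background-control endpoint analysed for gain of signal against DMSO.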

[16] = target: Nuclear receptor subfamily 4 group A member 2 (Homo sapiens) (UniProt P43354); experiment: ATG_NURR1_TRANS: Attagene TRANS-FACTORIAL HepG2 Assay for human Nuclear Receptor Related Protein 1 (NURR1) (AID 2282985; active means hit-call score of the fitted dose curve at least 0.9, where 1 is the maximum); details: HepG2 Attagene TRANS reporter, mRNA readout
In short: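 Chimeric NR-Gal4 proteins were expressed in human HepG2 cells bearing GAL4-UAS reporter units, and induced reporter mRNA was quantified 24 h post-dosing by RT-PCR and capillary electrophoresis.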

[17] = target: Nuclear respiratory factor 1 (Homo sapiens) (UniProt Q16656); experiment: ATG_NRF1_CIS: Attagene CIS-FACTORIAL HepG2 Assay for human Nuclear Respiratory Factor 1 (NRF1) Orphan Gene (AID 2282987); details: HepG2 NRF1 cis-element reporter, Attagene multiplex; actives raise or lower the signal
In short: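 Endogenous factor activity was captured via cis-element-driven reporter transcripts in HepG2 cells. Following 24 h chemical treatment, transcripts were quantified by RT-PCR and capillary electrophoresis.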

[18] = target: Hepatocyte nuclear factor 4-alpha (Homo sapiens) (UniProt P41235); experiment: ATG_HNF4a_TRANS: Attagene TRANS-FACTORIAL HepG2 Assay for human Hepatocyte Nuclear Factor 4 alpha (HNF4a) (AID 2282982; active means hit-call score of the fitted dose curve at least 0.9, where 1 is the maximum); details: HepG2 HNF4a transactivation reporter, mRNA readout
In short: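 Using HepG2 liver cells transfected with GAL4-UAS reporter units, chemical-induced mRNA increases were assessed after 24 hours. Fluorescent RT-PCR fragments were separated by capillary electrophoresis and compared with DMSO negative controls.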

Measured: AC50

Bile acid receptor (Homo sapiens), sequence (Q96RI1 whole entry, looked up, the tested form may be a part): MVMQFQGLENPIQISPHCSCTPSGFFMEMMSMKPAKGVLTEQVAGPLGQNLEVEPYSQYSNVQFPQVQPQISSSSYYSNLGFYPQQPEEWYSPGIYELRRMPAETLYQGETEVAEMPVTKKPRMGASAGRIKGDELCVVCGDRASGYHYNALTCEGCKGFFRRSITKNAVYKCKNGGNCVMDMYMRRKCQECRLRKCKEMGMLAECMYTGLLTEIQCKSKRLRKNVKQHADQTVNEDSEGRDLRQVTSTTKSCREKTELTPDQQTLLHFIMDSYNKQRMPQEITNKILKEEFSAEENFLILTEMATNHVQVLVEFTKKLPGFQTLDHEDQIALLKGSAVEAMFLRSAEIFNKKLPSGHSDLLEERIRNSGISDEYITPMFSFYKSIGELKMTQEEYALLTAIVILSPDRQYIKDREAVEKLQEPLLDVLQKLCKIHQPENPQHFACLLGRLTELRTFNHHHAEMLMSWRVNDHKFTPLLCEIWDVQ
Cellular tumor antigen p53 (Homo sapiens), sequence (P04637 whole entry, looked up): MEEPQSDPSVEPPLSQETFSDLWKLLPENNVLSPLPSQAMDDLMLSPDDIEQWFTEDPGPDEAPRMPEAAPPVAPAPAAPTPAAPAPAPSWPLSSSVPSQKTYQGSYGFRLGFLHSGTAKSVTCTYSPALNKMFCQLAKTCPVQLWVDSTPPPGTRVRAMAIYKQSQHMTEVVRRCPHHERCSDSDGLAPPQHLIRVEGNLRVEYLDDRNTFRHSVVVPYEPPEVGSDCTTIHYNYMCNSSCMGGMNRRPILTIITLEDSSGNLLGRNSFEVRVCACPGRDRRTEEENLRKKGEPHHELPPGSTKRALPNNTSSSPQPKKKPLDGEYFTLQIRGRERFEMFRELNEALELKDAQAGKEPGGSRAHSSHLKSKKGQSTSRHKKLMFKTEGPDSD
Glucocorticoid receptor (Homo sapiens), sequence (P04150 whole entry, looked up, the tested form may be a part): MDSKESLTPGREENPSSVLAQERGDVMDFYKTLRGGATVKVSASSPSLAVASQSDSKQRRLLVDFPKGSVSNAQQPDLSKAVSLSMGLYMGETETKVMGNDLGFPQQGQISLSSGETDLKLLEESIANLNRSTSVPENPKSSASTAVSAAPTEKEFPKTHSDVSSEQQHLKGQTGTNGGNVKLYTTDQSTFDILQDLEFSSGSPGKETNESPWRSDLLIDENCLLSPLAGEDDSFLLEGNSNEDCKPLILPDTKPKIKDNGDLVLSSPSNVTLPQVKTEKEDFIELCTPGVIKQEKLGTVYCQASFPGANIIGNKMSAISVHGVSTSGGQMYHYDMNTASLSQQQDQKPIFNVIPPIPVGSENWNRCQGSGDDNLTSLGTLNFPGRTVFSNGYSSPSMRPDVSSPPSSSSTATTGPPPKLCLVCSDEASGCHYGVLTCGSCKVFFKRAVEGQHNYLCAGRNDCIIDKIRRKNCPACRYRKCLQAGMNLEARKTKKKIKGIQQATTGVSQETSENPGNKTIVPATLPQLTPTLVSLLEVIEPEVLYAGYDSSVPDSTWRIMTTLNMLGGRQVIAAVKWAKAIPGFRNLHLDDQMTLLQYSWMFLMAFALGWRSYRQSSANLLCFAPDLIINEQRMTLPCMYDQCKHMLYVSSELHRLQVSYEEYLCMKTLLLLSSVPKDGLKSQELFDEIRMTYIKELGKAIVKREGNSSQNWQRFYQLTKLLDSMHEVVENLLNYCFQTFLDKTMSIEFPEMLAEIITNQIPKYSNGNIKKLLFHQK
Transcriptional activator Myb (Homo sapiens), sequence (P10242 whole entry, looked up): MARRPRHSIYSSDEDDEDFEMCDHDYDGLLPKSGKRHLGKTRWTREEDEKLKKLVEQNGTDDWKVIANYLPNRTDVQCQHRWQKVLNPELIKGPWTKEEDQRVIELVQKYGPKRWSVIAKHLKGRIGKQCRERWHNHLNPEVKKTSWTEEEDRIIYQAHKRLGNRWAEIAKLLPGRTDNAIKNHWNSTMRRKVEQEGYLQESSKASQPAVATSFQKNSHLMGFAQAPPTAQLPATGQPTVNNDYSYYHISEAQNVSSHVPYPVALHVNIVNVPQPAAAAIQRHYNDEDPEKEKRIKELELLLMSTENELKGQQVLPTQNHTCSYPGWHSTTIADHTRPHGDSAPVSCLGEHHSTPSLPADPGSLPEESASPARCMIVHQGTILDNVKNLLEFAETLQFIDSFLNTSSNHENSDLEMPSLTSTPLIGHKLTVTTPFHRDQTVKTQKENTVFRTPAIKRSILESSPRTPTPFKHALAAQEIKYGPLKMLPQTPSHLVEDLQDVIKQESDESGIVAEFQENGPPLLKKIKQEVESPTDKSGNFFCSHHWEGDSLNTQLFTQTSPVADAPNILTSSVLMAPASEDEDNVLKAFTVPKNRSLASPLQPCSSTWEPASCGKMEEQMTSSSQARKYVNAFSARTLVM
Oxysterols receptor LXR-beta (Homo sapiens), sequence (P55055 whole entry, looked up, the tested form may be a part): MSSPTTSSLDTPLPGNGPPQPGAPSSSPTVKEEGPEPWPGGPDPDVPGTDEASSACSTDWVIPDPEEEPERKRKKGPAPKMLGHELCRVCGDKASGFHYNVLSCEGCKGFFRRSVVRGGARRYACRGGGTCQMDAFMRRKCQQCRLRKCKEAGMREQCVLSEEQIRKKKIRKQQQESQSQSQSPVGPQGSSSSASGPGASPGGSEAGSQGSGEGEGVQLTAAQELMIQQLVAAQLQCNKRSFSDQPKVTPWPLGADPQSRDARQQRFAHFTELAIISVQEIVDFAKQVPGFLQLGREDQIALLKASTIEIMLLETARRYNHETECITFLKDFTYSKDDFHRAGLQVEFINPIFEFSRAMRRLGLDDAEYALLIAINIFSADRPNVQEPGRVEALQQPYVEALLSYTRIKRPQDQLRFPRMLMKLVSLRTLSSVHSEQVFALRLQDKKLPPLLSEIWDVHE
Nuclear receptor subfamily 4 group A member 2 (Homo sapiens), sequence (P43354 whole entry, looked up, the tested form may be a part): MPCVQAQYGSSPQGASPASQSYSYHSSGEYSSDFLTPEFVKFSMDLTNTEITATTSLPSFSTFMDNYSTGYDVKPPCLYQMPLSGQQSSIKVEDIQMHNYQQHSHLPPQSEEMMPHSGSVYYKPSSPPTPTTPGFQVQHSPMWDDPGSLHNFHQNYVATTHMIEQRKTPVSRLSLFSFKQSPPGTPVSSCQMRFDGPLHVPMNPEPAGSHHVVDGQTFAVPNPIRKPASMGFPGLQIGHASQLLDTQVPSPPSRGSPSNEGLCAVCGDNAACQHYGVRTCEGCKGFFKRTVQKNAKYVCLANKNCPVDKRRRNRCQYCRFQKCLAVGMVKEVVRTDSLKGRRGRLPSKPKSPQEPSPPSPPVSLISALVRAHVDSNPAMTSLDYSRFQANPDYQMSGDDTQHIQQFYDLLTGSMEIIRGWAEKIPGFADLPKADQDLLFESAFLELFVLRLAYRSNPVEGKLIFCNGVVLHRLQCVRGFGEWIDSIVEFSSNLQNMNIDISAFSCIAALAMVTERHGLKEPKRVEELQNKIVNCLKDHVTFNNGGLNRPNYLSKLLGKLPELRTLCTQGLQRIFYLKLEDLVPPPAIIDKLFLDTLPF
Oxysterols receptor LXR-alpha (Homo sapiens), sequence (Q13133 whole entry, looked up, the tested form may be a part): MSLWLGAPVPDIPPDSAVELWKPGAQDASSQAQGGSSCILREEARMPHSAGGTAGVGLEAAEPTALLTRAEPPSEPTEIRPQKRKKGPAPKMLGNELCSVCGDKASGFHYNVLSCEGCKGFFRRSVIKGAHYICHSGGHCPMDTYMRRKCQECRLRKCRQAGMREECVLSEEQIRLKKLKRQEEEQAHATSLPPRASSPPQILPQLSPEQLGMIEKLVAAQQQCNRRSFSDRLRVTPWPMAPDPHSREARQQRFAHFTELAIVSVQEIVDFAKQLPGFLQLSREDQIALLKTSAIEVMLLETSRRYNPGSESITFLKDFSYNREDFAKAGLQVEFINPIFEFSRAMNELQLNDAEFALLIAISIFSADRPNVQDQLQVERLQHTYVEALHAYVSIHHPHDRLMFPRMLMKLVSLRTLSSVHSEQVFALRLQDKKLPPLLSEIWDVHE
Nuclear respiratory factor 1 (Homo sapiens), sequence (Q16656 whole entry, looked up): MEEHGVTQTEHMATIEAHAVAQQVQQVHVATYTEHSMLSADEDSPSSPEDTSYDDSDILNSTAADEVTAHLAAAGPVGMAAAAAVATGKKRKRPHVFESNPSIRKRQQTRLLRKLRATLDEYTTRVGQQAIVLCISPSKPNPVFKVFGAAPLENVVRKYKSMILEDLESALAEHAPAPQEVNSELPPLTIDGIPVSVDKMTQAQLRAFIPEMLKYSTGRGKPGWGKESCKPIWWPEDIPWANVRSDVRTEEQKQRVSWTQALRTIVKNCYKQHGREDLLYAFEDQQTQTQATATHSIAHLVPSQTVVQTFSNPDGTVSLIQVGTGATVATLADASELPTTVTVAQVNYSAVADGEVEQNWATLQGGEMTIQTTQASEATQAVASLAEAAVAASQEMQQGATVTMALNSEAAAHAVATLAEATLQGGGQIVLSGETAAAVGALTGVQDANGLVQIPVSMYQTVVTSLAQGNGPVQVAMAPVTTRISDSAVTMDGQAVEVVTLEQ
Myc proto-oncogene protein (Homo sapiens), sequence (P01106 whole entry, looked up): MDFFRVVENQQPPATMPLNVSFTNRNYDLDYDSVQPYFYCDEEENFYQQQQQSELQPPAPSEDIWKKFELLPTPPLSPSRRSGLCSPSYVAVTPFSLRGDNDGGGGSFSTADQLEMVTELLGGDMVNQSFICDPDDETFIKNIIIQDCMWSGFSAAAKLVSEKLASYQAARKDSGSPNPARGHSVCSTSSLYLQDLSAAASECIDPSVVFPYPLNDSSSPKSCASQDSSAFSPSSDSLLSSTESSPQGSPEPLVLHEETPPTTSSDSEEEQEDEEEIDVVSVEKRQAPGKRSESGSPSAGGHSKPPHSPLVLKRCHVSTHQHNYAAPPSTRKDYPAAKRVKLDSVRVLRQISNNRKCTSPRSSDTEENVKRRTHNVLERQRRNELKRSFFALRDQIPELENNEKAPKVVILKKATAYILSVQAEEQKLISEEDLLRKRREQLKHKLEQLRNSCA

CC(=O)[O][Hg][c]1ccccc1
active: [7] 3710 nM | [10] 2240 nM | [11] 2500 nM | [13] 2590 nM | [14] 1170 nM
inactive: [1] | [2] | [3] | [4] | [5] | [6] | [8] | [9] | [12]

CCNc1nc(NC(C)(C)C)nc(SC)n1
inactive: [1] | [2] | [3] | [4] | [5] | [15] | [16] | [6] | [17] | [8] | [9] | [11] | [12] | [13] | [14]

O=C/C=C/c1ccccc1
inactive: [1] | [3] | [4] | [18] | [15] | [16] | [6] | [17] | [7] | [8] | [9] | [11] | [12]
active: [10] 30800 nM

COP(=S)(OC)Oc1cc(Cl)c(Cl)cc1Cl
active: [13] 2210 nM
inactive: [1] | [3] | [4] | [18] | [5] | [16] | [6] | [17] | [7] | [8] | [9] | [11] | [14]

CC(C)(OO)c1ccccc1
inactive: [1] | [2] | [15] | [6] | [17] | [8] | [9] | [10] | [11] | [12] | [13] | [14]
